# Measurements from PubChem BioAssay (NCATS).
# Records with an inconclusive call do not appear. Activity calls are given as the source filed them. Calls come from the whole dose curve; as a rule, active = well fitted curve in the direction sought with a large enough effect; inconclusive = small, poorly fitted or top-dose-only effect, or another doubt; inactive = no such curve, though single readings can be large or run the other way.
# Experiment: qHTS for Inhibitors of the vitamin D receptor (VDR): Hit Validation using a Texas Red Assay (AID 602201)
# Details: VDR coregulator binding, Texas Red fluorescence polarization, agonist-bound VDR ligand-binding domain; series mostly up to 57.1 µM
# Procedure, shortened: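 Fluorescence polarization (Ex 595/Em 615 nm) of Texas Red (7 nM) with 1.5 uM VDR-LBD and LG19078 (final concentrations). Compounds were incubated for 2 hours at room temperature.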
# Potency is the fitted concentration of half-maximal effect.
row,Compound,Potency
1,O=C1C(=O)c2c(C(=O)c3ccccc3)coc2-c2ccccc21,inactive
2,COc1ccc(OC)c2c1C(=O)C(Cl)=C(Cl)C2=O,7.08 µM (active)
3,CCOC(=O)N1C(=O)[C@@](CC)(c2ccccc2)N1C(=O)OCC,inactive
4,CCOC(=O)/C(=C\c1cccc(O)c1)c1nc2sc(C)c(C)c2c(=O)[nH]1,inactive
5,CCOC(=O)/C(C#N)=C1/C(=O)N(Cc2ccccc2)c2ccccc21,inactive
6,O=C(Nc1nc(-c2ccncc2)cs1)C1COc2ccccc2O1 (centres undefined),7.08 µM (active)
7,FC(F)(F)c1cccc(Sc2nc(-c3ccccc3)nnc2C(F)(F)F)c1,inactive
8,CC(=O)C1=C(c2ccc(Br)cc2)C(=O)c2ccccc2C1=O,3.55 µM (active)
9,O=C(/C=C/c1ccc([N+](=O)[O-])cc1)c1cccs1,25.1 µM (active)
10,Cc1cccc(CS(=O)(=O)c2ncc(Cl)c(C(=O)NCc3ccccc3)n2)c1,inactive
11,O=c1[nH]c(/C=C/c2ccccc2)c([N+](=O)[O-])c(=O)[nH]1,inactive
12,COc1cccc(/C=C/c2[nH]c(=O)[nH]c(=O)c2[N+](=O)[O-])c1O,inactive
13,CCC(C)(C)n1nnnc1C(c1ccc(O)c(OC)c1)N1CCc2ccccc2C1 (centres undefined),25.1 µM (active)
14,O=C(O)CSc1cc(NS(=O)(=O)c2cccc([N+](=O)[O-])c2)c2ccccc2c1O,2.82 µM (active)
15,CC(C)c1nnc(NC(=O)CCS(=O)(=O)c2nc(-c3cccs3)cc(C(F)(F)F)n2)s1,inactive
16,[O-]/[N+](=C\c1ccccc1)c1ccc(Br)cc1,inactive
17,O=C1Nc2ccc(Br)cc2C1=Nc1cccnc1,inactive
18,COC(=O)/C=c1/sc2nc3ccccc3n2c1=O,8.91 µM (active)
19,CCOc1cc(/C=C2\COc3ccccc3C2=O)cc(Br)c1OCC(=O)N(C)C,inactive
20,Cc1sc(C(C2C(=O)CC(C)(C)CC2=O)C2C(=O)CC(C)(C)CC2=O)cc1[N+](=O)[O-],7.94 µM (active)

row,Compound,Potency
1,Cn1c(/C(C#N)=C/c2ccc(C(F)(F)F)cc2)nc2ccccc21,14.1 µM (active)
2,COc1ccc(OC)c(/C=C/C(=O)c2ccc(Cl)cc2)c1,28.2 µM (active)
3,CCCCN1C(=O)C(=Nc2cccc3cnccc23)c2ccccc21,inactive
4,CC(=O)NC1=CC(=O)c2nonc2C1=O,3.16 µM (active)
5,Cc1c(Cc2ccc3c(c2)OCO3)sc(NC(=O)c2cccc3ccccc23)c1C(N)=O,28.2 µM (active)
6,CS(=O)(=O)c1ccc(S(=O)CC(=O)Oc2ccc(Cl)cc2)c([N+](=O)[O-])c1 (centres undefined),2.51 µM (active)
7,CCOC(=O)c1ccc(S(=O)(=O)Nc2cc(S(=O)(=O)N3CCOCC3)ccc2O)cc1,inactive
8,O=C(O)CN1C(=O)/C(=C\c2cc(Br)ccc2OCc2ccc(Cl)cc2Cl)SC1=S,inactive
9,NC(=O)COc1ccc(/C=C2\C(=O)ON=C2c2ccccc2)cc1,25.1 µM (active)
10,CN1CCN(C(=S)C(=O)Nc2ccc(Br)cc2)CC1,17.8 µM (active)
11,COC(=O)c1ccccc1NC(=O)c1nc(S(=O)(=O)Cc2ccccc2)ncc1Cl,3.16 µM (active)
12,CCN(CC)c1ccc(NC(=O)c2ccccc2)cc1S(=O)(=O)Nc1ccccc1OC,10 µM (active)
13,O=C(CCS(=O)(=O)c1nc(-c2cccs2)cc(C(F)(F)F)n1)Nc1cc(Br)ccc1O,5.62 µM (active)
14,Cc1ccc(S(=O)(=O)Oc2ccc(/C=C3\C(=N)N4N=C(S(C)(=O)=O)SC4=NC3=O)cc2)cc1,inactive
15,CN1C(=O)C(Cl)(Cl)C(=O)c2ccccc21,inactive
16,O=c1[nH]c(/C=C/c2ccc(Cl)cc2Cl)c([N+](=O)[O-])c(=O)[nH]1,inactive
17,CC(C)(C)c1cc(=O)n(-c2ccccc2)[nH]1,12.6 µM (active)
18,COc1ccc(C)cc1N1C(=N)/C(=C2/Nc3ccccc3S2)C(c2ccccc2)C1=O (centres undefined),10 µM (active)
19,Nc1nc(-c2cccc(F)c2)cs1,inactive
